Source: PubChem BioAssay
Only some compounds are listed: those with a hit (about 5.5% of all), similar ones and a draw of the others.
FBPA coupling cs – inhibits coupling enzyme system, counter-screen for aldolase hits | coupling enzyme system counterscreen, AmpLite Red fluorescence | activity change, negative = inhibition, % at 58.2 µM, hits read low | 290,000 tested, 0.67% active; in the data active means activity change below about -30%
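Activity here indicates interference with the coupling reaction, not aldolase inhibition. Compounds at 57.5 uM final met coupling enzymes for 10 min at RT; substrate and AmpLite Red detection followed, with a 525/598 nm fluorescence read after 20 min.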
Sfp PPTase inh – inhibitors of Bacillus subtilis Sfp phosphopantetheinyl transferase. Biochemical Sfp PPTase activity, qHTS. Potency, µM, for the others: largest response in the series, negative = inhibition, hits mostly inhibitors. 310,000 tested, 3.5% active. AID 1490;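 further: the enzyme is Sfp with the accession as filed and its product quenches rhodamine fluorescence; potency means the concentration at half of the fitted maximal effect; 0% = enzyme reaction without inhibitor and -100% = no enzyme wells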
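After 15 min at room temperature with compound, 15 nM Sfp received 5 uM rhodamine-CoA plus 12.5 uM BHQ-2-ybbR (50 mM Hepes pH 7.6, 10 mM MgCl2). Rate came from the fluorescence difference over 30 min, ex 525/em 598 nm.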
Giardia killer – kills Giardia lamblia; Giardia lamblia trophozoite viability; activity change, % at 7.66 µM, hits read low; 340,000 tested, 0.15% active; AID 540267; in the data active means activity change below about -80%; inconclusive means between about -30% and that limit;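 further: parasites exposed to compound for two days anaerobically before the ATP read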
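Giardia lamblia trophozoites (100 cells/well) were incubated with compounds for 48 h at 37 deg C under anaerobic conditions. Viability was read as ATP content by one-step luminescence after 15-30 min at room temperature.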
ELG1 repair inh – inhibitors of ELG1-dependent DNA repair in HEK293T cells; HEK293T ELG1-luciferase reporter, luminescence, 16 h; DNA damage induced by 5-fluorouridine; Potency, µM (doses to about 46.1 µM), for inactives: top-dose activity change, negative = inhibition, hits mostly inhibitors; 330,000 tested, 2.3% active; AID 504467; further: potency means the concentration at half of the fitted maximal effect; nearly all actives have a fitted effect of over 55% in size
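HEK293T cells expressing luciferase-tagged ELG1 (2,000/well) received 5-Fluorouridine plus compound or DMSO for 16 hr at 37 °C. Luciferase was read by ONE-Glo luminescence after 30 min at room temperature.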
* marks the source's active call; other numbers are inactive results. Unless noted, the call rests on the fitted dose curve; in most records, active means well fitted curve in the direction sought with a large enough effect; inconclusive means small, poorly fitted or top-dose-only effect, or another doubt; inactive means no such curve, though single readings can be large; an effect the other way counts as inactive or inconclusive. Unless noted, on the % scale 0 is the no-effect control and ±100 the full control effect.

What do the screens show for `COc1ccc(C=C2C(=O)OC(C)(C)OC2=O)cc1OC`?
FBPA coupling cs: 0.6; Sfp PPTase inh: -12.1%; Giardia killer: 3.5; ELG1 repair inh: inconclusive

Results for CCc1nc(Nc2ccc(O)cc2)c2oc3ccccc3c2n1 ?
FBPA coupling cs: 1.2; Sfp PPTase inh: -7.2%; Giardia killer: -10.7; ELG1 repair inh: 16.4µM*

Results for CCN1C(=O)[C@H]2[C@@H](c3ccc(OC)cc3)N3C(=O)CN(CCOC)C(=O)[C@@]3(C)[C@H]2C1=O ?
FBPA coupling cs: -1.2; Sfp PPTase inh: 19.2%; Giardia killer: 9.8; ELG1 repair inh: 4.6%

What do the screens show for `C/C(Cn1nnc([N+](=O)[O-])n1)=N\NC(=O)c1cccc(Cl)c1`?
FBPA coupling cs: -36.1*; Sfp PPTase inh: 9.9%; Giardia killer: 1.7; ELG1 repair inh: 19.8%

How did CCN(CC)S(=O)(=O)c1cccc(C(=O)Nc2nc3cc4c(cc3s2)OCCO4)c1 do in these assays?
FBPA coupling cs: -3.1; Sfp PPTase inh: 5.2%; Giardia killer: 13.2; ELG1 repair inh: 11.6µM*

Results for CSc1nnc(-c2ccco2)c(-c2ccco2)n1 ?
FBPA coupling cs: -34.2*; Sfp PPTase inh: 10µM*; Giardia killer: 5.9; ELG1 repair inh: -2.4%

How did CC(C)(C)c1cc(Cl)c(O)c(NC(=S)NC(=O)c2cccnc2)c1 do in these assays?
FBPA coupling cs: 0.8; Sfp PPTase inh: -24.1%; Giardia killer: -2.8; ELG1 repair inh: 9.2µM*

What do the screens show for `O=c1[nH]c2ccccc2nc1N1CCOCC1`?
FBPA coupling cs: 3.7; Sfp PPTase inh: 14.6%; Giardia killer: 16.6; ELG1 repair inh: 1.8%

What do the screens show for `Cc1ccc(S(=O)(=O)N2CCOCC2)cc1NC(=O)CN1CCN(C)CC1`?
Giardia killer: -7.6; ELG1 repair inh: 18.8%

What do the screens show for `O=C(Cn1nnc(-c2ccccc2Cl)n1)Nc1cccc(S(=O)(=O)N2CCCC2)c1`?
Giardia killer: 7.1; ELG1 repair inh: 23.1µM*

What do the screens show for `COc1ccc(C2CC(c3ccccc3)=NN2c2ccc(Cl)c(C(=O)O)c2)cc1` (stereo not given)?
FBPA coupling cs: 12.6; Sfp PPTase inh: 56.2µM*; Giardia killer: -21.3; ELG1 repair inh: 6.2%

How did C=CCN1C(=O)C2(OCCCO2)c2cc(C)ccc21 do in these assays?
FBPA coupling cs: -0.2; Sfp PPTase inh: 7.4%; Giardia killer: 16.1; ELG1 repair inh: 5.9%

What do the screens show for `O=S(=O)(c1ccccc1)N1CCC2(CCCN(c3ccccn3)C2)CC1`?
FBPA coupling cs: 0.0; Sfp PPTase inh: -24.6%

Results for CCOC(=O)c1cnc2ccc(OC)cc2c1NCCc1ccc(OC)c(OC)c1 ?
FBPA coupling cs: 3.4; Sfp PPTase inh: -16.4%; Giardia killer: -10.2; ELG1 repair inh: 20.6µM*

How did N=c1c(S(=O)(=O)c2ccc(Cl)cc2)cc2c(=O)n3ccccc3nc2n1CCN1CCOCC1 do in these assays?
FBPA coupling cs: -0.2; Sfp PPTase inh: 3.9%; Giardia killer: 2.0; ELG1 repair inh: -15.7%

How did Cc1cccc(NS(=O)(=O)c2ccc(C)c(C(=O)NCC(c3cccs3)N3CCOCC3)c2)c1 (stereo not given) do in these assays?
Giardia killer: 2.9

Results for COc1ccc(NC(=O)CC2C(=O)N(C)C(=S)N2CCc2ccccc2F)cc1 (stereo not given) ?
FBPA coupling cs: -1.8; Sfp PPTase inh: 12.6%; Giardia killer: -14.7; ELG1 repair inh: inconclusive

Results for O=C(CCn1nc(-c2ccc(Cl)cc2)ccc1=O)N1CCN(c2ccc(F)cc2)CC1 ?
FBPA coupling cs: 3.9; Sfp PPTase inh: -5.2%; Giardia killer: -2.8; ELG1 repair inh: -14.0%

Results for CCCCn1cnc2c(=S)nc(N)[nH]c21 ?
FBPA coupling cs: 2.4; Sfp PPTase inh: 14.1µM*; Giardia killer: -11.1; ELG1 repair inh: 6.2%

Results for CSc1nc(-c2ccco2)nn1C(=O)c1ccccc1 ?
FBPA coupling cs: -10.6; Sfp PPTase inh: 14.1µM*; Giardia killer: 1.1; ELG1 repair inh: 9.8%

What do the screens show for `CN1CCN(c2ncc3nc(CCc4ccccc4)c(=O)n(Cc4cccs4)c3n2)CC1`?
FBPA coupling cs: -0.8; Sfp PPTase inh: 28.2µM*

What do the screens show for `O=S(=O)(c1cccs1)N1CCN(c2nc(-c3cccs3)nc3ccccc23)CC1`?
Giardia killer: 3.2

How did O=C(O)c1cc(C(=O)O)cc(-c2ccc(/C=c3/sc4nc5ccccc5n4c3=O)o2)c1 do in these assays?
FBPA coupling cs: -8.4; Sfp PPTase inh: 7.08µM*; Giardia killer: 5.4; ELG1 repair inh: -0.4%

Results for Cc1nn(C)c(Cl)c1CN1CCCC(C(=O)Nc2cccc(-n3cccn3)c2)C1 (stereo not given) ?
FBPA coupling cs: -0.9; Sfp PPTase inh: -1.7%; Giardia killer: -9.5; ELG1 repair inh: 16.4µM*

What do the screens show for `COC(=O)CSC1=C(C#N)C(c2cccc(OC)c2)CC(=O)N1` (stereo not given)?
FBPA coupling cs: 3.4; Sfp PPTase inh: 2.3%; Giardia killer: -21.0; ELG1 repair inh: -7.9%

How did COc1ccc(CNC(=O)CSc2nnc3c(n2)[nH]c2ccccc23)cc1 do in these assays?
FBPA coupling cs: -1.7; Sfp PPTase inh: -2.3%; Giardia killer: -15.1; ELG1 repair inh: -7.3%

What do the screens show for `COc1cccc(Cn2c(=O)c(CCc3ccccc3)nc3cnc(N4CCNCC4)nc32)c1`?
FBPA coupling cs: 2.1; Sfp PPTase inh: 79.4µM*

Results for CCn1c(SCC(=O)Nc2ccccc2N2CCCCC2)nc2c1c(=O)n(C)c(=O)n2C ?
FBPA coupling cs: 1.6; Sfp PPTase inh: inconclusive; Giardia killer: 7.8; ELG1 repair inh: 18.4µM*

Results for Cc1cc(/C=N/Nc2nc(N)ncc2[N+](=O)[O-])c(C)n1-c1ccccc1F ?
FBPA coupling cs: 1.7; Sfp PPTase inh: 50.1µM*; ELG1 repair inh: inconclusive

What do the screens show for `O=C(CSc1nnc(Cc2cccs2)n1Cc1ccco1)Nc1ccc(Br)cc1`?
FBPA coupling cs: 0.7; Sfp PPTase inh: 14.1µM*; Giardia killer: -1.3; ELG1 repair inh: inconclusive

What do the screens show for `C1CCc2nc3c(nc2C1)CCCC3`?
FBPA coupling cs: 3.0; Sfp PPTase inh: -0.3%; Giardia killer: -13.2; ELG1 repair inh: 4.0%

Results for COc1ccc(-c2ncc3ccccn23)cc1 ?
FBPA coupling cs: -3.2; Sfp PPTase inh: 79.4µM*; Giardia killer: 6.2; ELG1 repair inh: inconclusive

Results for COc1cc2c(cc1OC)C(c1ccccc1)N(C(=O)CCl)CC2 (stereo not given) ?
FBPA coupling cs: 2.9; Sfp PPTase inh: 1.9%; Giardia killer: -2.7; ELG1 repair inh: inconclusive

What do the screens show for `COc1ccc(C2CC(c3ccc4ccccc4c3)=NN2C(=O)COC(=O)C2CCC(=O)N2)cc1` (stereo not given)?
FBPA coupling cs: -4.1; Sfp PPTase inh: -22.7%; Giardia killer: -9.7; ELG1 repair inh: inconclusive

How did Cn1c(=O)c(-c2ccccc2)nc2cnc(N3CCOCC3)nc21 do in these assays?
FBPA coupling cs: 1.4; Sfp PPTase inh: -6.7%
